Screens: PubChem, several laboratories
Autofluor counter: counter-screen for toxin protease inhibitors: compound fluorescence | fluorescence intensity (concentration not given with the values) | 3.1% of 360,000 active | compound autofluorescence counterscreen, microsphere flow cytometry; stronger effect = higher value; in the data active means fluorescence intensity above about 16000; inconclusive means no clear call, values can overlap the other calls
BoNT-F LC inh: BoNT/F light chain protease inhibitors, primary screen, biochemical, flow cytometry, MLPCN library; AID 588497, 2011; Botulinum neurotoxin type F light chain protease (Clostridium botulinum); 0.22% of 360,000 active; inhibition, % at 10 µM; Multiplex microsphere protease cleavage assay; in the data active means inhibition above about 35%, passing the limit was not always enough; inconclusive means no clear call, values can overlap the other calls
Anthrax LF inh2: Bacillus anthracis LF protease inhibitors, primary screen, biochemical, multiplex microsphere, MLPCN library; Lethal factor (Bacillus anthracis), P15917; multiplex microsphere protease cleavage assay; inhibition, % at 10 µM; 0.12% of 360,000 active
BoNT-A LC inh2: BoNT/A light chain protease inhibitors, primary screen, biochemical, flow cytometry, MLPCN library. Botulinum neurotoxin type A light chain protease (Clostridium botulinum A str. ATCC 3502). 0.17% of 360,000 active. AID 588499, 2011. multiplex microsphere protease substrate cleavage. inhibition, % at 10 µM
MazEF act: activators of E. coli MazEF toxin-antitoxin RNase, primary screen, biochemical, fluorescence, uHTS | FAM/BHQ RNA-DNA oligo cleavage fluorescence, 5 h | AID 504720, 2011 | Endoribonuclease toxin MazF (Escherichia coli (strain K12)), P0AE70 | activation, % at 20 µM | 0.32% of 350,000 active; in the data active means activation above about 50%
Target sequence (P0AE70 whole entry, looked up): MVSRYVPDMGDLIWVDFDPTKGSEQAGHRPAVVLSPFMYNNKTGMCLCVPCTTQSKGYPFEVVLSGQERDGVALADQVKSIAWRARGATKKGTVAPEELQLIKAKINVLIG
Of the large screens only hits and unclear results are named; the others gave an inactive call. Shown are actives, neighbours in structure and some others; about 3.7% of the full set was active somewhere. Unless noted, no stated cut-off is given here; in the data, active means inhibition above about 30%; inconclusive means no clear call, values can overlap the other calls; inactive means below that.

O=[N+]([O-])c1ccc(/C=C2\CCC(C3=CCCC3)=C2N2CCOCC2)cc1	none
Cc1cccc2cc(CN(Cc3ccco3)C(=O)c3ccncc3)c(=O)[nH]c12	none (no result: Autofluor counter, BoNT-F LC inh, Anthrax LF inh2, BoNT-A LC inh2)
CCOC(=O)N1CCC(Nc2ncnc3c2cnn3-c2ccccc2)CC1	Autofluor counter 26060, BoNT-A LC inh2 inconclusive
Cc1ccc2cccc(OCc3ccc(F)cc3)c2n1	none
O=C(NCc1ccc2c(c1)OCO2)c1ccc(Cl)c(S(=O)(=O)N2CCOCC2)c1	Autofluor counter 23645
O=c1oc(-c2ccco2)nc2c1cnn2-c1ccccc1	none
O=C(Cn1nc(-c2ccccc2)ccc1=O)NCC1CCCO1 (stereo unspecified)	Autofluor counter 23626
Cc1ccc(OCCNC(=O)C2CC(=O)N(c3ccc(C)cc3)C2)cc1 (stereo unspecified)	none
O=C(Nc1ccccc1C(=O)Nc1ccccn1)c1ccccc1F	BoNT-F LC inh 45.0
CC(C)CCn1c(CN2CCN(Cc3ccccc3)CC2)nc2c1c(=O)n(C)c(=O)n2C	Autofluor counter 20587, BoNT-A LC inh2 inconclusive
COc1ccc(C(N)=O)cc1N	Autofluor counter 20559
Cc1ccc(N=CC2=C(O)CC(c3ccco3)CC2=O)cc1 (stereo unspecified)	Autofluor counter 17259
O=C(O)CCC(=O)N1CCN(c2nc(-c3ccccc3)c3ccccc3n2)CC1	none
COc1cc2c(cc1OC)CN(C(=O)CCOc1ccccc1C)CC2	none
CCCc1cc(=O)[nH]c(SCc2ccc(Cl)cc2)n1	none
O=C(c1ccc(F)cc1)C1CCN(C(=O)NCc2ccccc2)CC1	Autofluor counter 24106
CC(Sc1nc2ccccc2[nH]1)C(=O)O (stereo unspecified)	Autofluor counter 23428
CCCN(CCC)S(=O)(=O)c1ccc2c(c1)CCCN2C(C)=O	none
O=C(NC1CCCCC1)C1CCN(c2ncccn2)CC1	none
COC(=O)c1cn[nH]c1NC(=S)Nc1ccc(C)cc1Cl	Autofluor counter 23473, BoNT-A LC inh2 inconclusive
Clc1ccc(COn2c(-c3ccc(Cl)cc3)nc3ccccc32)cc1	Autofluor counter 21296, BoNT-A LC inh2 inconclusive
COCCNC(=O)c1cc(C(=O)CC(C)C)c[nH]1	none
CCOC(=O)C1(C)CCN1C(=O)c1ccc2ccccc2c1 (stereo unspecified)	none (no result: MazEF act)
COc1ccc(-c2nc(-c3ccc(Br)cc3)no2)c(OC)c1	Autofluor counter 19523
Cc1[nH]nc(N=CC2=C(O)CC(c3ccco3)CC2=O)c1-c1ccc(Cl)cc1 (stereo unspecified)	Autofluor counter 23437
COc1ccc(S(=O)(=O)N2CCCC(C(=O)NCC3CCCO3)C2)cc1OC (stereo unspecified)	none
Cc1cc(C(=O)COC(=O)C2=NNC(=O)CC2)c(C)n1-c1ccccc1	Autofluor counter 19448
O=C(COC(=O)CCC(=O)c1ccc(F)cc1)Nc1ccc2[nH]c(=O)[nH]c2c1	none
CC(=O)Nc1ccc(S(=O)(=O)NCCC(=O)OCC(=O)N2CCN(C(=O)c3ccco3)CC2)cc1	none
O=[N+]([O-])/C(C(Cl)=C(Cl)Cl)=C(\Sc1ccccc1)N1CCCCC1	none
CC(C)C(C)(C#N)NC(=O)CSc1nc(C2CCCCC2)n(-c2ccccc2)n1 (stereo unspecified)	BoNT-F LC inh 38
Cc1c(NS(=O)(=O)c2cc(C(=O)NCc3cccnc3)ccc2Cl)c(=O)n(-c2ccccc2)n1C	none
CCOC(=O)c1ccccc1-c1csc(N)n1	none
CSc1nc(-c2ccco2)nn1C(=O)c1cccs1	none
Cc1nc2nc(-c3cccnc3)[nH]n2c(=O)c1Cc1ccccc1	Autofluor counter 20663
COc1ccc(C2NS(=O)(=O)OCC2C)cc1 (stereo unspecified)	none
NS(=O)(=O)c1ccc(NC(=O)COC(=O)CCCN2C(=O)c3cccc4cccc(c34)C2=O)cc1	none
COc1ccc(C(=O)NCCc2ccc(C)cc2)cc1OC1CCN(C(C)=O)CC1	none
CCc1nnc(NC(=O)C(c2ccccc2)c2ccccc2)s1	none
O=C(Nc1ccccc1)Nc1ccc(Oc2ncnc3cc(Cl)ccc23)nc1	none (no result: Autofluor counter, BoNT-F LC inh, Anthrax LF inh2, BoNT-A LC inh2)
CCOc1ccc(C(=O)c2ccc(OCC)c(N)c2)cc1N	Autofluor counter 16397
CC(C)C(=O)NC(C)C(c1cccs1)N1CCN(C)CC1 (stereo unspecified)	Autofluor counter 23161
CCN(CC)CCCN=Cc1c(O)n(CCc2ccc(F)cc2)c(=O)[nH]c1=O	none
O=C(NC1CCCCCC1)c1ccc(S(=O)(=O)NCc2ccco2)cc1	Autofluor counter 23471
